According to PubChem BioAssay AID430 (Sanford-Burnham Center for Chemical Genomics, 2006):
Among all 63,000 compounds or so, about 1,100 (1.7%) were called active. The sample holds actives, similar compounds and a random draw of the others, so the mix is not that of the screen. Cut-off read from the data, not from the text of the source: active = cytotoxicity above about 50%; inactive = the rest. Potency and affinity values are given separately.

Assay: HPDE-C7 pancreatic duct cell viability loss – fluorescence, HTS (AID 430);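 note: cells exposed to compound for 48 hours before viability readout; 0% = vehicle and 100% = reference cytotoxic drug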
Settings: HPDE-C7 pancreatic duct cells viability, at 10 µM, hits give high values

Row | Compound | cytotoxicity
1 | COC(=O)Cc1cc(=O)[nH]c(/N=C(/NC(=O)c2ccccc2)Nc2ccccc2C)n1 | 2.1% (inactive)
2 | CC/C(=N\O)c1ccc(OC)c(OC)c1 | -4.4% (inactive)
3 | Cc1cccc(-c2nc(CS(=O)CC(=O)NCCCSC3CCCCC3)c(C)o2)c1 (stereo not given) | 56.1% (active)
4 | Cc1cc(NC(=O)c2ccc(S(=O)(=O)N(C)C)cc2)no1 | -5.2% (inactive)
5 | CN(C)C(=O)N1CCC(C(=O)NCc2ccc(F)cc2)CC1 | -10.1% (inactive)
6 | Cc1ccc(Cn2c(=N)c(C(=O)NCc3ccco3)cc3c(=O)n4ccccc4nc32)cc1 | -10.8% (inactive)
7 | COc1ccc(CNC(=O)c2cc(-c3cccs3)on2)cc1 | 2.4% (inactive)
8 | CCc1nnc(NC(=O)CSc2nc3c(cc2C#N)CCCC3)s1 | -1.1% (inactive)
9 | Cc1ccccc1NC(=O)c1nc[nH]c1C(=O)NCc1ccccc1 | -22.2% (inactive)
10 | CCCCc1ccc(NC(=O)COCC)cc1 | -12.8% (inactive)
11 | C=C(C)COc1ccc(-c2[nH]ncc2-c2ccc(OC)c(OC)c2)c(O)c1 | 13.3% (inactive)
12 | CCOc1ccc(C)cc1S(=O)(=O)NC1CCCCC1 | 4.3% (inactive)
13 | CCOc1ccc(S(=O)(=O)Nc2cccc(Cl)c2)cc1 | 57.6% (active)
14 | O=C(c1cnc2n(c1=O)CCS2)N1CCN(c2ccc(Cl)c(Cl)c2)CC1 | -3.5% (inactive)
15 | Cc1cc(N2C(=O)C(=O)/C(=C(/O)c3ccccc3)C2c2cccc(Br)c2)no1 (stereo not given) | 3.2% (inactive)
16 | COc1cccc(CNC(=O)c2nnn(CC(=O)Nc3ccc(C)c(C)c3)c2N)c1 | 0.7% (inactive)
17 | O=C(CCNS(=O)(=O)c1cccs1)NCc1ccco1 | -2.8% (inactive)
18 | CCn1c(N)c(C(=O)NCc2ccco2)sc1=S | -6.5% (inactive)
19 | CCOc1ccc(C(=O)N2CCc3cc(OC)c(OC)cc3C2)cc1OCC | 18.6% (inactive)
20 | CCc1cc2c(=O)c(-c3ccc4c(c3)OCCO4)coc2cc1OC(=O)c1ccco1 | 56.6% (active)

Row | Compound | cytotoxicity
21 | CC1(C)COCN1S(=O)(=O)c1ccc(C(=O)Nc2nnc(-c3ccc(Cl)s3)o2)cc1 | 95.1% (active)
22 | COc1ccc(NC(=O)CSc2nnc(-c3ccccn3)n2N)cc1 | -17.7% (inactive)
23 | O=C(Nc1ccc2snnc2c1)N1CCN(c2ccccc2)CC1 | -24.9% (inactive)
24 | CC(C)C1N(S(=O)(=O)c2ccccc2)CCN1S(=O)(=O)c1ccccc1 | 2% (inactive)
25 | COc1ccc(-n2nnnc2S(=O)(=O)CC(=O)N2CCCCC2)cc1 | 76.4% (active)
26 | Nc1nnc(-c2ccco2)s1 | -4.3% (inactive)
27 | C=C(C)COc1ccc(-c2[nH]ncc2Oc2ccccc2OCC)c(O)c1 | 86% (active)
28 | CCOc1ccccc1NC(=O)Cn1nnc(C(=O)NCc2ccco2)c1N | 63% (active)
29 | Cc1cccc(Nc2nc(-c3ccccn3)cs2)n1 | 0.3% (inactive)
30 | N#Cc1c(N)nc2c(c1N)CC(=O)N2c1ccccc1-c1ccccc1 | 0.1% (inactive)
31 | O=C(Nc1cccc2ccccc12)N1CCN(c2ccccc2)CC1 | 15.2% (inactive)
32 | COC(=O)Nc1ccc(NC(C)=O)cc1 | -16% (inactive)
33 | CCCSc1nc2c(c(=O)[nH]c(=O)n2C)n1C | 2.1% (inactive)
34 | O=c1oc2ccccc2c2c1ncn2-c1ccccc1 | -17.3% (inactive)
35 | C=C(C)COc1ccc(-c2nc(N)ncc2Oc2ccc(OC)cc2)c(O)c1 | -10.3% (inactive)
36 | Cc1ccc(O)c(CC(C)C)n1 | -4.7% (inactive)
37 | CCOC(=O)COn1c(=O)c[n+]([O-])c2ccccc21 | -1.5% (inactive)
38 | O=C1CC(c2ccco2)CC(O)=C1C=NCCN1CCNCC1 (stereo not given) | -17.7% (inactive)
39 | COc1ccccc1Cn1c(=O)c2ccccc2n2c(Sc3ncnc4sccc34)nnc12 | 38.5% (inactive)
40 | COCCN(CC(=O)NCc1ccc(F)cc1)C(=O)CCC(=O)Nc1nccs1 | 3.1% (inactive)

Row | Compound | cytotoxicity
41 | Cc1csc2ncc(C(=O)Nc3ccc4c(c3)OCCO4)c(=O)n12 | -20.4% (inactive)
42 | Cc1ccc(-c2nnc3n2N=C(c2ccccc2)CS3)cc1 | -4.2% (inactive)
43 | CC(C)OC(=O)c1c(NC(=O)c2cccs2)sc2c1CCCC2 | 9.8% (inactive)
44 | COc1ccc(C2=NOC(C(=O)NCc3ccco3)C2)cc1OC (stereo not given) | 38.7% (inactive)
45 | O=C(CN1C(=O)c2ccccc2S1(=O)=O)Nc1ccc(S(=O)(=O)N2CCCCC2)cc1 | -22% (inactive)
46 | O=C(CN1C(=O)c2ccccc2S1(=O)=O)N1CCN(Cc2ccc3c(c2)OCO3)CC1 | -4.2% (inactive)
47 | CCOCCCNC(=O)Cn1ncc2c(=O)oc3ccccc3c21 | -3.8% (inactive)
48 | Cn1c(NCC(O)c2ccccc2)nc2c1c(=O)n(Cc1ccc(Cl)c(Cl)c1)c(=O)n2C (stereo not given) | 69% (active)
49 | CCCCNc1cc(C)nc(NCc2ccccc2)n1 | 84.4% (active)
50 | Cc1cc2nc(NC3=NCN(Cc4ccc5c(c4)OCO5)CN3)nc(C)c2cc1C | 93.4% (active)
51 | C=CCOC(=O)C1=C(C)NC(SCC(=O)Nc2ccc(C)c(Cl)c2)=C(C#N)C1c1ccco1 (stereo not given) | 0.2% (inactive)
52 | CC(=O)N1CCN(CC(=O)Nc2c(Cl)cc(Cl)cc2Cl)CC1 | 0% (inactive)
53 | Cc1nc2sc(C(c3ccccc3)N3CCC(O)CC3)c(O)n2n1 (stereo not given) | 7.2% (inactive)
54 | COc1ccccc1N1CCN(C(=O)C2CC=CCC2C(=O)O)CC1 (stereo not given) | 9.5% (inactive)
55 | O=C1CSC(=S)N1c1cccnc1 | -9.7% (inactive)
56 | O=C(NCCN1CCc2ccccc2C1)Nc1ccc(F)cc1 | -10.7% (inactive)
57 | CCSC1=C(C#N)C(c2ccc(C)s2)CC(=O)N1 (stereo not given) | -7.1% (inactive)
58 | CCn1c(CNC(=O)C(C)(C)C)nc2ccccc21 | -1.1% (inactive)
59 | COc1cccc(-n2c(CNC(=O)OC(C)(C)C)n[nH]c2=S)c1 | 2.9% (inactive)
60 | CCc1nnc(NC(=O)c2ccc(S(=O)(=O)N(CCOC)CCOC)cc2)o1 | -20.2% (inactive)
